In PubChem BioAssay (NCI):
The panel holds about 79,000 compounds, 15% with a hit somewhere; the sample as a whole holds those more often. Unmarked numbers belong to inactive results. Calls of active or inactive are those of the source. No stated cut-off is given here; in the data, active means growth inhibition above about 70%; inactive means the rest.

Assays:
[1] = NCI Yeast Anticancer Drug Screen. Data for the rad50 strain (AID 155);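 further: 0% = growth of vehicle-only cultures of the same strain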; conditions: S. cerevisiae rad50 strain growth inhibition, active compounds read high
In short: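 DNA repair mutant yeast, compound exposure, growth read-out; inhibition is taken relative to vehicle.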

[2] = NCI Yeast Anticancer Drug Screen. Data for the mec2-1 strain (AID 157); conditions: S. cerevisiae mec2-1 strain, active compounds read high
In short: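 Using mec2-1 yeast: add compound, measure growth, express inhibition versus vehicle-treated cultures.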

[3] = NCI Yeast Anticancer Drug Screen. Data for the sgs1 mgt1 strain (AID 161);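 further: 0% = growth of cultures given vehicle only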; conditions: S. cerevisiae sgs1 mgt1 strain, active compounds read high
In short: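 This yeast growth screen uses a strain with defined DNA-repair lesions; compound-treated growth is compared with vehicle-treated growth.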

[4] = NCI Yeast Anticancer Drug Screen. Data for the cln2 rad14 strain (AID 165);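 further: 0% = growth equal to vehicle treated cultures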; conditions: S. cerevisiae cln2 rad14 strain, active compounds read high
In short: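 Yeast strain cln2 rad14, bearing defects in cell cycle control and DNA repair, serves as the test system; values reflect growth inhibition compared with vehicle.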

[5] = NCI Yeast Anticancer Drug Screen. Data for the bub3 strain (AID 167); conditions: S. cerevisiae bub3 mutant strain, active compounds read high
In short: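 In this screen, a yeast mutant lacking normal mitotic checkpoint function is challenged with compound. Relative growth versus vehicle gives the inhibition value.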

[6] = NCI Yeast Anticancer Drug Screen. Data for the mlh1 rad18 strain (AID 175); conditions: S. cerevisiae mlh1 rad18 strain growth inhibition, active compounds read high
In short: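 Steps: expose repair-defective yeast to compound; measure growth; express inhibition against vehicle-treated controls.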

[7] = at 5.0 µM (retest, dose inferred, filed as 0.5)
[8] = at 50.0 µM (retest, dose inferred, filed as 5.0)

| Structure (SMILES) | growth inhibition [1, 7] | growth inhibition [1, 8] | growth inhibition ([1]; at 50.0 µM) | growth inhibition [2, 7] [%] | growth inhibition [2, 8] | growth inhibition ([2]; at 50.0 µM) | growth inhibition [3, 7] | growth inhibition [3, 8] | growth inhibition ([3]; at 50.0 µM) | growth inhibition [4, 7] [%] | growth inhibition [4, 8] | growth inhibition ([4]; at 50.0 µM) | growth inhibition [5, 7] | growth inhibition [5, 8] | growth inhibition ([5]; at 50.0 µM) | growth inhibition [6, 7] | growth inhibition [6, 8] | growth inhibition ([6]; at 50.0 µM) |
| --- | --- | --- | --- | --- | --- | --- | --- | --- | --- | --- | --- | --- | --- | --- | --- | --- | --- | --- |
| O=C(NC[N+]12CCO[B-]1(c1ccc(Br)cc1)OCC2)c1ccccc1O (configuration not stated) | 10% | 48% | 65.2% | 11 | 43% | 56.2% | 23% | 51% | 60.2% | -4 | 38% | 21.3% | 26% | 63% | 61.5% | 24% | 72% (active) | 87.9% (active) |
| COc1ccc(CSC(=S)Nc2cc(C)c(C)cc2[N+](=O)[O-])cc1 | 9% | 93% (active) | 95.8% (active) | 6 | 95% (active) | 97.8% (active) | 46% | 96% (active) | 97.5% (active) | -11 | 90% (active) | 93% (active) | 4% | 96% (active) | 97% (active) | 60% | 95% (active) | 98% (active) |
| NCCCN1c2ccccc2Sc2ccc(Cl)cc21 | -7% | 75% (active) | -10.7% | 12 | 58% | -25.5% | 10% | 83% (active) | 13.4% | 0 | 20% | -25.7% | -1% | 37% | 71.9% (active) | 17% | 98% (active) | 18.1% |
| CCOC(=O)C(=N\Nc1cccc(C)c1C)/C(C)=N\NC(N)=S | 3% | 35% | 70.2% (active) | 9 | 56% | 38.2% | 32% | 76% (active) | 75.8% (active) | -6 | 14% | 64.1% | 3% | 34% | 59.7% | 30% | 81% (active) | 81.1% (active) |
| O=[N+]([O-])c1ccc(SC(=S)N2CCCCC2)c([N+](=O)[O-])c1 | 21% | 98% (active) | 98.4% (active) | 16 | 98% (active) | 99% (active) | 15% | 99% (active) | 99.2% (active) | 0 | 92% (active) | 98.4% (active) | 10% | 98% (active) | 98.8% (active) | 21% | 98% (active) | 98.9% (active) |
| CCCCNC(=O)OCc1c(COC(=O)NCCCC)c(-c2ccc(Cl)c(Cl)c2)n2c1CCC2 | 33% | 98% (active) | 26.6% | 27 | 99% (active) | 7.3% | 48% | 99% (active) | 31.2% | 53 | 98% (active) | 70% | 56% | 98% (active) | 4.4% | 25% | 98% (active) | 31.8% |
| O=[n+]1c2c(n([O-])c3ccc4ccccc4c31)-c1cccc3cccc-2c13 | 1% | 7% | 2.4% | -1 | -3% | 15.2% | -4% | -5% | 11.1% | 3 | -7% | 55.9% | -1% | -9% | 19.7% | -2% | 1% | -5.75% |
| [O-][n+]1c2ccccc2nc2cc(Cl)ccc21 | -114% | 11% | 92.2% (active) | -35 | -32% | 21.6% | -53% | 6% | 68.5% | -64 | -46% | 25.6% | -47% | -1% | 48.1% | -105% | -17% | 84.8% (active) |
| CC1CN(C(=S)NNC(C)c2cc3ccccc3cn2)CC(C)O1 (configuration not stated) | 30% | 96% (active) | 87% (active) | 38 | 99% (active) | 89.8% (active) | 26% | 98% (active) | 90.5% (active) | 15 | 98% (active) | 90% (active) | 39% | 99% (active) | 88.2% (active) | 39% | 98% (active) | 91.3% (active) |
| CN(C)CC/C(=N\Nc1ccc(Cl)c(Cl)c1)c1ccccc1 | 88% (active) | 99% (active) | 99.5% (active) | 69 | 100% (active) | 97.9% (active) | 98% (active) | 100% (active) | 99.6% (active) | 34 | 99% (active) | 99.5% (active) | 82% (active) | 100% (active) | 99.6% (active) | 95% (active) | 99% (active) | 99.2% (active) |
| COC12C=CC(CC1)c1c2c(O)c2ncccc2c1O (configuration not stated) | -4% | 67% | 78.6% (active) | -3 | 40% | 34.9% | -5% | 47% | 72.5% (active) | -4 | 23% | 21.9% | 3% | 77% (active) | 90.3% (active) | -6% | 52% | 48.3% |
| CC(=O)N/N=C/c1ccc([N+](=O)[O-])o1 | 13% | 34% | 70.2% (active) | 2 | 22% | 43.1% | 12% | 50% | 81.8% (active) | 5 | 13% | 35.5% | 5% | 22% | 58.5% | 17% | 61% | 84.8% (active) |
| CCN(CC)CCCCNc1ccc(Cl)cc1 | -2% | 12% | 38.2% | 1 | -2% | 39.1% | -2% | 18% | 53.9% | 2 | -3% | -9.2% | -1% | 10% | 44.5% | -7% | 8% | 71.6% (active) |
| O=C(NC1=C(Cl)C(=O)c2ccccc2C1=O)C(=O)C(C(=O)c1ccc2ccccc2c1)C1OC(=O)c2ccccc21 (configuration not stated) | 33% | 85% (active) | 89.8% (active) | 16 | 59% | 63.5% | 30% | 98% (active) | 88.5% (active) | 20 | 95% (active) | 88.1% (active) | 22% | 99% (active) | 85.3% (active) | 26% | 83% (active) | 88.8% (active) |
| O=C(O)NCc1ccccc1 (tested in a mixture with another compound) | 11% | 94% (active) | 94% (active) | -12 | 40% | 14.8% | -5% | 74% (active) | 36.1% | 5 | 98% (active) | 60% | 23% | 98% (active) | 87.5% (active) | 3% | 80% (active) | 88% (active) |
| O=CC(I)=C(c1ccccc1)c1ccccc1 | 21% | 21% | 88.8% (active) | 13 | 13% | 92.3% (active) | 9% | 9% | 86.4% (active) | 4 | 4% | 89.8% (active) | -2% | -2% | 89.5% (active) | 21% | 21% | 86.3% (active) |
| CCCCCCCCCCCCCCCCCCNC(=S)/N=C/c1c(O)cc(C)oc1=O | 1% | 15% | 16.1% | 8 | 38% | -13.7% | -15% | 8% | 57% | 7 | -13% | -30.1% | -2% | -8% | 18.9% | 10% | 29% | 15.9% |
| O=S(=O)(CC(Br)CCl)c1ccccc1 (configuration not stated) | 2% | 72% (active) | 15.1% | 2 | 55% | 31.3% | -1% | 46% | 40.5% | 4 | 17% | -62.6% | 5% | 38% | 54.8% | 13% | 76% (active) | 57% |
| FC(F)(F)c1ccc(Cl)c(NC(=S)SC2CCCCC2)c1 | 5% | 95% (active) | 98.5% (active) | 0 | 97% (active) | 99.2% (active) | 7% | 99% (active) | 99.3% (active) | -30 | 88% (active) | 98.5% (active) | 0% | 98% (active) | 98.8% (active) | 7% | 97% (active) | 98.4% (active) |
